The values that follow come from PubChem BioAssay AID1949 (Southern Research Institute, 2009).

As usually defined, the inhibition is how much of the control response was suppressed.

Hit rate of the full screen: of about 100,000 compounds, about 1,600 (1.6%) were called active. Not shown: some 3% with an inconclusive outcome. Only a sample is shown. Values without a mark were called inactive. How the calls were made is not given here.

The experiment is described as follows: Mycobacterium tuberculosis H37Rv growth inhibition, cell based, confirmatory dose response (AID 1949).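 On inhibition: bacteria grown 7 days with compound before Alamar blue readout; 0% = untreated bacteria wells and 100% = bacteria with saturating antibiotic.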 The settings on record: M. tuberculosis H37Rv growth inhibition; active compounds read high.
`COc1ccccc1CNC(=S)Nc1ccc(OC)c(OC)c1`: the inhibition entry is “inactive”.

For `Cc1cccc2c(N=NC(=O)c3cccnc3)c(O)[nH]c12`, the inhibition result is “inactive”.

Turning to `CC(Sc1ccc(Cl)cc1)C(=O)Nc1ccccc1C(=O)O` (centres undefined), the inhibition entry was “inactive”.

As to `COc1ccccc1OCCCSc1nc2sc(C)c(C)c2c(=O)n1-c1ccccc1`, the inhibition result is “inactive”.

In the case of `Cc1cc(C)c(C#N)c(SCC(=O)Nc2sc3c(c2C#N)CCC3)n1`, the inhibition result was “inactive”.

On to `O=C(NCCSC1CCCCC1)c1ccc(-c2ccccc2)cc1`, for which the inhibition result was “inactive”.

For the compound `CSc1nc(C)c(Oc2ccccc2)c(=O)n1C`, the inhibition is 8.91%.

In the case of `CSc1ccc(-c2nnn(CC(=O)Nc3ccc4c(c3)OCO4)n2)cc1`, the inhibition result is “inactive”.

`COc1cc(/C=C2/SC(=O)N(CC(=O)O)C2=O)cc(OC)c1OC`: the inhibition result is “inactive”.

On to `CS(=O)(=O)N(CC(=O)NC1CCCCCC1)c1ccccc1F`, for which the inhibition result was “inactive”.

For `CCn1c(SCC(=O)Nc2ccc3c(c2)OCO3)nnc1-c1ccccc1`, the inhibition is 4.1%.

`CN(c1cccc(NC(=O)c2ccccc2N(Cc2ccccc2)S(=O)(=O)c2ccccc2)c1)S(C)(=O)=O`: the inhibition result was “inactive”.

With `Cc1ccc(F)cc1NC(=O)CSc1ccc(Br)cc1`, the inhibition was 36%.

As to `O=C(Oc1ccc2c3c(c(=O)oc2c1)CCC3)c1cccc(Cl)c1`, the inhibition result is “inactive”.

Consider `Cc1ccc(-c2csc(NC(=O)CSc3ccc(Br)cc3)n2)cc1`, for which the inhibition result is “inactive”.

Consider `C=CCOc1ccc(C2C(C(=O)c3cccs3)=C(O)C(=O)N2CCN(CC)CC)cc1OC` (centres undefined), for which the inhibition entry was “inactive”.

`CC(=O)C(C)n1c(=O)oc2ccc(Cl)cc21` (centres undefined): the inhibition is 0.0633%.

With `Cc1cccc2c1N(C)C(=O)C2(O)CC(=O)c1ccco1` (centres undefined), the inhibition entry was “inactive”.

Regarding `Cc1ccc(NC(=O)COc2ccc3c(C)c(Cc4ccccc4)c(=O)oc3c2C)cc1`, the inhibition entry is “inactive”.

For the compound `CCCCOc1ccc(C2C(C(=O)c3ccco3)=C(O)C(=O)N2CCOC)cc1OC` (centres undefined), the inhibition result was “inactive”.

For the compound `CCC(C)n1[nH]c(=O)c2c1NC(=O)CSC2c1ccc(Cl)cc1Cl` (centres undefined), the inhibition is 2.1%.

As for `Cc1ccc(S(=O)(=O)N(C)CC(=O)NCCCc2ccccc2)cc1`, the inhibition entry is “inactive”.

As for `Cc1ccc(OCCCCCNCCO)cc1C`, the inhibition result is “inactive”.

With `CC(=O)Nc1ccc(S(=O)(=O)Nc2ccc(Cc3ccncc3)cc2)cc1`, the inhibition result is “inactive”.

Take `COc1cc(OC)cc(C(=O)Nc2ccc(C(F)(F)F)cc2)c1`: the inhibition entry was “inactive”.

In the case of `CSc1cccc(NC(=O)CCSc2ccc(Cl)cc2)c1`, the inhibition result is “inactive”.

Consider `N#Cc1ccc(Oc2ccc(NC(=O)C3CC=CCC3C(=O)O)cc2)cc1` (centres undefined), for which the inhibition entry was “inactive”.

As to `CN(C(=O)CN1C(=O)c2ccccc2C1=O)C1CCCCC1`, the inhibition result was “inactive”.

`COc1ccc(OCCN(C)Cc2ccccc2)cc1`: the inhibition result was “inactive”.

Take `Cc1cc(S(=O)(=O)N2CCOCC2)ccc1F`: the inhibition result is “inactive”.

Consider `COc1ccc(Cl)cc1S(=O)(=O)Nc1ccccc1C`, for which the inhibition is 4.41%.

As to `CCN(CC)C(=O)c1ccc(NC(=O)c2ccccc2I)cc1`, the inhibition entry was “inactive”.

For `Cc1cc(=O)oc2cc(Oc3nnnn3-c3ccccc3)ccc12`, the inhibition result was “inactive”.

As for `CCOc1ccc(NC(=O)Nc2ccc(C)cc2Br)cc1`, the inhibition entry was “inactive”.
